# Screening data from PubChem.
# HCMV inh: blocks human cytomegalovirus replication. HFF cells, HCMV-luciferase reporter, 72 h; active compounds read low. activity change, negative = inhibition, % at 57.5 µM. hit rate 4.5% among 410,000; in the data active = activity change below about -60%; inconclusive = no clear call, values can overlap the other calls; inactive = above about -39%
#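 Steps: HFFs plated, 16 h 37C; compounds added; HCMV-luciferase added to MOI 1 PFU/cell; 72 h 37C; OneGlo reagent, 5 min room temperature; luminescence read, normalized to controls.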
# Lassa entry inh: blocks Lassa virus binding to or entry into cells | Potency, µM (series often up to 37.9 µM), for inactives: top-dose activity change, negative = inhibition, actives largely listed as inhibitors | AID 540256 | Lassa virus pseudotype entry inhibition, cell reporter | hit rate 1.2% among 300,000; calls by dose curve; tested in HEK293 cells; note: potency is the fitted concentration of half-maximal effect; nearly all actives have a fitted effect of over 50% in size
# FMDV inh: antivirals against foot and mouth disease virus. FMDV antiviral cell-based qHTS. Potency, µM (highest dose often 57.9 µM), without a hit: at the highest dose activity change, negative = inhibition, most hits filed as inhibitors. hit rate 1.2% among 410,000. AID 1159524; calls by dose curve; tested in HEK293T cells; note: read-out not given here; potency is the fitted concentration of half-maximal effect; nearly all actives have a fitted effect of over 45% in size
# Marburg entry inh: blocks Marburg virus binding to or entry into cells; Marburg virus pseudotyped entry inhibition, cell reporter; Potency, µM (top dose mostly 37.8 µM), for inactives: top-dose activity change, negative = inhibition, hits mostly inhibitors; hit rate 1.8% among 300,000; calls by dose curve; tested in HEK293 cells; note: potency is the fitted concentration of half-maximal effect
# * hit, by the source's call; ? = inconclusive; . = no result given; + = active, no number; [ ] = dose if it differs, or a comment. This is a sample that favours compounds with a hit; in the whole collection about 6.2% have one here. % is set by controls: 0 for no effect and ±100 for the full control effect.
SMILES,HCMV inh,Lassa entry inh,FMDV inh,Marburg entry inh
Clc1ccc(C(c2nnnn2C2CCCC2)N2CCN(c3nc4ccccc4s3)CC2)cc1 (centres undefined),-27,-14%,6%,?
CC(=O)OC1CC(OC(C)=O)[C@]2(C)C(CC(OC(C)=O)[C@]3(C)C2CC[C@@]2(C)C(c4ccoc4)C[C@H]4O[C@]432)C1(C)C (some centres undefined),.,.,19%,.
Cn1c(CNc2nc3ccccc3n2CCN2CCCCC2)nc2ccccc21,51,-6%,-11%,2.8µM*
CCCCCCN1C[C@H](O)[C@@H](n2cc(-c3ccc(F)cc3)nn2)C[C@@H]1c1ccc(Cl)cc1,2,.,?,.
COc1ccc(NC(=O)CN(c2ccc(OC)c(Cl)c2)S(=O)(=O)c2ccccc2)c(OC)c1,13,.,-13%,.
CC(=O)c1cccc(NC(=O)NCCc2c[nH]c3ccccc23)c1,-82*,0%,-4%,-3%[46.1 µM]
Cc1cccc(CN2C(=O)N(c3ccc(C(C)C)cc3)S(=O)(=O)c3ccccc32)c1,-69*,?,-5%,.
O=[N+]([O-])c1ccc(CNc2cccc(F)c2)s1,2,-18%,-26%,1%
Cc1csc(SCC(=O)Nc2cccc(S(=O)(=O)N3CCCC3)c2)n1,19,-1%,-9%,3%
CCOc1ccccc1NC(=O)c1ccc2oc(=O)c(S(=O)(=O)c3ccc(F)cc3)cc2c1,-9,-11%[46.1 µM],-23%,?
COc1cc(NC(=O)COC(=O)/C=C/c2ccccc2Cl)cc(OC)c1,-103*,?,-23%,15%
COC(=O)[C@]12CCCCC=C1N(Cc1ccc(Cl)cc1Cl)C(=O)[C@H](CC(=O)NCc1ccc(OC)c(OC)c1)C2,-70*,.,32µM*,.
COc1cc(/C=C(\NC(C)=O)C(=O)Nc2ccccc2C)ccc1OC(C)=O,-12,21%,-3%,-4%
CC(=O)N1CCOc2ccc(S(=O)(=O)NCC3CCC(C(=O)NCCC(C)C)CC3)cc21 (centres undefined),?,-8%[46.1 µM],-15%,27%[46.1 µM]
CCC1(c2ccccc2)NC(=O)N(CC(=O)N(C)Cc2ccccc2)C1=O (centres undefined),?,6%,-3%,9%
O=[N+]([O-])c1ccc2nc(NN=Cc3ccc(O)cc3)sc2c1,-62*,-25%[46.1 µM],-3%,?
Oc1ccccc1Oc1c(F)c(F)nc(N2CCCC2)c1F,-13,4.6µM*,5%,?
CN1C2CCC1/C(=C/c1ccccn1)C(=O)/C2=C\c1ccccn1,-101*,2.3µM*,4µM*,1.3µM*
COc1cc(C2Nc3ccccc3-c3nnc(SCc4ccc(Cl)cc4)nc3O2)ccc1OCC(=O)O (centres undefined),-7,5%[46.1 µM],13%,3%[46.1 µM]
CCN(CC(=O)NCc1cccs1)C(=O)c1cccc(S(=O)(=O)NCc2ccccc2)c1,-18,?,20%,1%
Clc1ccc(CN2CCC(c3nc4ccc(Cl)cc4[nH]3)CC2)cc1,-65*,?,?,11µM*
CC1CCCN(c2nc(NCc3ccco3)nc(N)c2[N+](=O)[O-])C1 (centres undefined),-102*,?,0%,?
COC(=O)c1cc(C)nc2c1c(=O)nc(SCc1cccc(C)c1)n2C1CC1,27,16%[46.1 µM],-21%,.
CC(C)CC(=O)NC(=S)N1CCN(c2ccc([N+](=O)[O-])cc2Cl)CC1,-67*,1%,-24%,-3%
O=C(NCc1ccccn1)C1CCN(C(=O)c2cc3sccc3n2Cc2ccc(F)cc2)CC1,.,.,0%,.
SMILES,HCMV inh,Lassa entry inh,FMDV inh,Marburg entry inh
COc1ccc(N(CC(=O)N/N=C/c2cccs2)S(=O)(=O)c2ccccc2)cc1,-67*,?,4%,-12%[46.1 µM]
CCOC(=O)c1c(CN(CC)CC)oc2cc(Br)c(O)cc12,19,.,-18%,1%
O=C(OCC#CCSc1nnc(-c2cccc3ccccc23)o1)c1cnc[nH]1,18,.,?,.
CCC(C)Nc1nc(-c2ccccn2)nc2ccccc12 (centres undefined),-99*,.,?,.
Cc1ccc(NC(=O)COC(=O)CCC(=O)c2ccc(C(C)(C)C)cc2)c([N+](=O)[O-])c1,-15,10%,-10%,3%
CCOc1ccc(N(CC)C(=O)COc2cc(=O)n(CC)c3ccccc23)cc1,-95*,-27%,-12%,-17%
COc1ccc(-n2ncc(C(=O)Nc3ccc4c(c3)OCCO4)c2C2CCN(C(=O)OC(C)(C)C)CC2)cc1,+,?,-8%,.
O=C(c1ccc(F)cc1)C(CN1CCOCC1)c1ccccc1 (centres undefined),-77*,?,8.9µM*,?
COc1ccc(-c2c3c(nc4sc(C(=O)Nc5cc(C)on5)c(N)c24)CCC3)cc1,?,?,.,-28%
N#C/C(=C/c1ccc(C(=O)O)cc1)C(=O)Nc1ccccc1,-25,15%,0%,?
Cc1c(C(=O)OCc2ccccc2)[nH]c2c1C(=O)CC(c1ccc(N(C)C)cc1)C2 (centres undefined),-3,0%[46.1 µM],-1%,0%[46.1 µM]
Oc1ccc2ccccc2c1/C=N/Nc1nnc(-c2ncc[nH]2)c2ccccc12,-102*,?,-3%,6.5µM*
COc1ccc(N(C)S(=O)(=O)c2cccc(C(=O)Nc3ccc(N4CCOCC4)cc3)c2)cc1,-31,.,?,.
C[C@H]1[C@@H](NC(=O)Nc2ccc3c(c2)OCO3)CC[C@@]23CCCN2C(=O)CCC[C@@H]13,-92*,.,.,.
CCOc1ccc(C(CC(=O)O)NC(=O)c2ccco2)cc1OC (centres undefined),-100*,16%,-22%,14%
Cc1cccc(C(=O)Nc2scc(-c3ccc(Br)cc3)c2C(=O)O)c1,?,?,-11%,?
